Shiga toxin inh = inhibitors of Shiga toxin in Vero cells; Vero cells, Shiga toxin protein synthesis inhibition reporter; inhibition, % at 38.7 µM; 9.2% of 290,000 active; AID 2315; in the data active = inhibition mostly above about 28%, no sharp cut-off; inactive = mostly below about 43%; also: 0% is about no effect
Pf growth 96h = inhibits malaria parasite growth, 96 h. P. falciparum luciferase reporter growth, 96 h. 6.9% of 320,000 active. Potency, µM (titrated, usually from 28.7 µM), without a hit: at the top dose activity change, negative = inhibition, actives largely listed as inhibitors; also: potency is read from the fitted curve at half-maximal effect; % is scaled to controls: 0 for no effect and ±100 for the full control effect
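Infected RBCs, 2% Hct / 0.05% parasitemia final; luciferase-reporter P. falciparum; cpd 96 h, 37 C, 5% CO2; luciferase detection reagent; luminescence.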
Pf growth 48h = P. falciparum growth inhibition at 48 hours (one generation). P. falciparum luciferase growth in erythrocytes, 48 h. Potency, µM (top dose mostly 28.7 µM), without a hit: at the top dose activity change, negative = inhibition, hits mostly inhibitors. 5.9% of 310,000 active; also: potency is read from the fitted curve at half-maximal effect; % is scaled to controls: 0 for no effect and ±100 for the full control effect
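Growth was read as firefly luciferase luminescence after a 48 h, 37 C, 5% CO2 exposure of compounds to reporter-bearing P. falciparum cultures (0.1% parasitemia, 2% hematocrit final) in Albumax-supplemented RPMI 1640.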
Cycloheximide cs = counter-screen for Shiga toxin inhibitors: cycloheximide protein synthesis inhibition | cell reporter, cycloheximide protein synthesis inhibition counterscreen | max response, % | 12% of 300,000 active | AID 2314; in the data active = max response mostly above about 13%, no sharp cut-off; inactive = mostly below about 14%; also: read at 38.3 µM for the half of the compounds with a filed dose; 0% is about no effect
Numbers without * were called inactive; i = inactive; ? = inconclusive; nt = no result given; + = active, no number; [ ] = remark or other dose. Compounds with a hit are over-represented: about 21% of the library has one in this group of screens. Unless noted, calls follow the shape of the dose curve; as a rule, active = well fitted inhibition curve with a large enough effect; inconclusive = small, poorly fitted or top-dose-only effect, or another doubt; inactive = no such curve, though single readings can be large or run the other way.

SMILES	Shiga toxin inh	Pf growth 96h	Pf growth 48h	Cycloheximide cs
O=C(Nc1nc(-c2ccccn2)cs1)C12CC3CC(CC(O)(C3)C1)C2	91*	?	328%	34*
C#CCOCCOCCOCCNc1nc(N2CCN(C(=O)CCCCCCCCCCNC(=O)[C@@H](CCC(=O)O)n3cc(CCCCCN)nn3)CC2)nc(N2CCN(C(=O)CCCCCCCCCCNC(=O)[C@H]([C@@H](C)CC)n3cc(CCCCCN)nn3)CC2)n1	nt	1.5µM*	2.1µM*	nt
CCOC(=O)CSc1cccc2cccnc12	53*	-25%	?	17
O=C(CCc1nnc(Cc2ccc(-c3ccccc3)cc2)o1)N1CCCC1	-17	9.3µM*	?	-3
CCOc1ccccc1-c1cc(-c2n[nH]c(=S)n2CC)c2ccccc2n1	26	1.7µM*	1.9µM*	-2
CC1CCN(S(=O)(=O)c2ccc3c(c2)N(CC(=O)NCCCN2CCCCC2)C(=O)CS3)CC1	13	9%	?	-2
CN(C)CCNC(=O)c1onc(CSc2ccc(F)c(F)c2)c1C(=O)NCCN(C)C	-1	6.6µM*	8.3µM*	-5
COc1cccc(CN2CC(C(=O)N3CCN(c4ccc(Cl)cc4)CC3)CCC2=O)c1 (stereo not drawn)	-16	?	?	1
COc1ccc(NC(=O)c2c(NC(=O)CNCc3ccco3)sc3c2CCC3)c(OC)c1	-6	-22%	?	-3
CN(C)S(=O)(=O)c1ccc(N2CCCC2)c(C(=O)Nc2nc3c(ccc4ccccc43)s2)c1	-7	13µM*	?	-2
c1ccc2c3c([nH]c2c1)-c1[nH]ncc1CC3	53	?	-29%	14
CCn1cc(C(=O)NCCC(C)C)c(=O)c2cc(S(=O)(=O)N3CCCCC3)ccc21	-8	?	?	-2
O=C(CNC(=O)c1ccco1)Nc1ccc(Cl)cc1	34*	?	40%	27*
O=C(COc1ccc2ccc(=O)oc2c1)Nc1ccc2c(c1)OCCO2	9	4%	7%	13*
COc1cccc(Nc2ncccc2C(=O)Nc2ccccc2)c1	11	nt	?	6
Cc1nn(-c2ccccc2)c(C)c1/C=C/C(=O)OCC(=O)NC1CCS(=O)(=O)C1 (stereo not drawn)	22	-3%	-33%	16*
COc1ccc(OC)c(C(C)NC(=O)C(C)n2cc([N+](=O)[O-])cn2)c1 (stereo not drawn)	nt	21%	-26%	nt
COc1ccc(N2CCN(C(=O)CSc3nnc(-c4ccco4)n3C)CC2)cc1	17	-13%	-11%	-2
CCCC(C)C(=O)Nc1nc(C)c(-c2csc(Nc3ccccc3OC)n2)s1 (stereo not drawn)	15	9.3µM*	?	-7
COc1cc(/C=C/C(=O)OCc2csc(CC(=O)Nc3ccc(C)cc3)n2)ccc1OCC#N	nt	13µM*	?	nt
Cc1ccccc1NS(=O)(=O)c1ccc2[nH]cc(C(=O)NCCc3ccccc3)c(=O)c2c1	nt	?	15µM*	nt
Cc1ccc(OCC(=O)N2CCc3ccccc3C2)c(Br)c1	60*	50%	21%	42*
O=C(Nc1ccc(Br)cc1)c1cc2ccccn2n1	64*	340%	181%	44*
Cc1cs/c(=N/C(=S)Nc2ccccc2)n1C	143*	80%	227%	101*
Cc1[nH]c(-c2ccc(F)cc2)cc1C(=O)N1CCN(c2cccc(Cl)c2)CC1	-11	-20%	?	-1
SMILES	Shiga toxin inh	Pf growth 96h	Pf growth 48h	Cycloheximide cs
COc1ccccc1C(=O)Nc1ccc(S(=O)(=O)N2CCCCC2)cc1	8	?	-17%	-3
COc1cccc(C(=O)OCC(=O)Nc2sc3c(c2C(N)=O)CCC3)c1O	nt	?	15%	nt
COc1ccc(CNC(=O)C(=O)c2cn(CC(=O)N3CCCC3)c3ccccc23)cc1	81	?	66%	18*
COc1ccccc1NC(=O)Cn1nc(-c2ccc(Cl)cc2)c2ccccc2c1=O	-4	?	nt	16*
CCC(CC)c1nnc(NC(=O)C2CSC3(C)CCC(=O)N23)s1 (stereo not drawn)	nt	12%	5%	nt
NC(=O)C1(C(N)=O)OC1c1ccc(Cl)c(Cl)c1 (stereo not drawn)	-11	-1%	2%	-1
Cc1ccc(NC(=S)N2CCN(S(C)(=O)=O)CC2)cc1	-5	10µM*	39%	-1
COc1ccc(NC(=O)NNC(=O)CCC(=O)Nc2ccccc2Cl)cc1	-3	36%	23%	-1
Cc1sc(N/N=C/c2cccnc2)nc1-c1ccc(Cl)cc1	17	63%	13µM*	15*
CCC1=NN(C(=O)c2ccc(Cl)cc2)C(O)(c2ccc(C)cc2)C1 (stereo not drawn)	45*	-57%	-22%	18*
Cn1c2c(c(=O)n(C)c1=O)C(C(F)(F)F)(C(F)(F)F)N=C(c1ccc(Cl)cc1)N2	-14	1.5µM*	?	6
O=C(NC(NC(=S)Nc1cc(Cl)ccc1Cl)C(Cl)(Cl)Cl)c1ccco1 (stereo not drawn)	5	?	?	-2
O=C(Nc1nnc(SCc2ccc(F)cc2)s1)c1ccccn1	93*	?	?	40*
COc1cc([C@@H]2CC=C(C(=O)O)[C@H](c3ccccc3)N2S(=O)(=O)c2ccc(C)cc2)cc(OC)c1OC	nt	8.3µM*	3.3µM*	nt
O=C(NCc1ccc2c(c1)OCO2)C(=O)NCC1OCCCN1S(=O)(=O)c1ccc(F)cc1 (stereo not drawn)	12	?	10%	-2
CC1CCCCC1NS(=O)(=O)c1ccc2c(c1)CC(=O)N2C (stereo not drawn)	-2	?	?	8
Cc1ccc(OCC(=O)N2CCC(C)CC2)c([N+](=O)[O-])n1	nt	-5%	18%	nt
O=C(Nc1ccc(N2CCCC2)cc1)c1cccc(Cl)c1	52*	-14%	92%	25*
Cc1noc2ncnc(Oc3ccc(F)cc3)c12	-10	4%	-6%	-4
Cc1ccsc1C(=O)C1CCCN(Cc2cc(F)ccc2-n2cccn2)C1 (stereo not drawn)	-7	23%	?	-4
CCOC(=O)c1sc(=NC(=O)c2cccs2)n(C)c1C	96*	i	i	48*

Bioassay records: PubChem, National Center for Advancing Translational Sciences (NCATS)
